Reference: PubChem BioAssay
“And” between values parts separate entries of the source, which are not always exact repeats. Equal entries are not always repeated. The source made the active and inactive calls. No stated cut-off is given here; in the data, active means inhibition above about 80%; inactive means the rest.

Experiment: BT084 cell growth, single and combined drugs, ICGC_MB145, cisplatin and BGB IC40 combos (AID 1671461);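 further: cells exposed to drugs for 96 hours; 0% = vehicle DMSO and 100% = high DMSO full killing control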
Settings: BT084 medulloblastoma cells, drug combinations, measured here: BGB IC40 combination 0.05 uM, at 0.05 µM, stronger effect = higher value

Row | Structure (SMILES) | inhibition
1 | COc1cc([C@@H]2c3cc4c(cc3[C@@H](O[C@@H]3O[C@@H]5CO[C@@H](c6cccs6)O[C@H]5[C@H](O)[C@H]3O)[C@H]3COC(=O)[C@H]23)OCO4)cc(OC)c1O | -12.5% and 39.7%
2 | N=c1ccn2c(n1)O[C@H]1[C@H](O)[C@@H](CO)O[C@H]12 | -14%
3 | COc1cc(NS(C)(=O)=O)ccc1Nc1c2ccccc2nc2ccccc12 | 53.7% and -12.4%

Same assay, conditions: BT084 medulloblastoma cells, drug combinations, single agent, at 5 µM, stronger effect = higher value

Row | Structure (SMILES) | inhibition
4 | COc1cc([C@@H]2c3cc4c(cc3[C@@H](O[C@@H]3O[C@@H]5CO[C@@H](c6cccs6)O[C@H]5[C@H](O)[C@H]3O)[C@H]3COC(=O)[C@H]23)OCO4)cc(OC)c1O | 19.5% and 27.4%
5 | N=c1ccn2c(n1)O[C@H]1[C@H](O)[C@@H](CO)O[C@H]12 | -28.9%
6 | COc1cc(NS(C)(=O)=O)ccc1Nc1c2ccccc2nc2ccccc12 | 7.96% and 23.3%

Experiment: RCMB18 cell growth, single agent and combined, cisplatin and BGB IC40 combos (AID 1671462);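 further: cells exposed to compound for four days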
Settings: RCMB18 medulloblastoma cells, at 0.5 µM, stronger effect = higher value

Row | Structure (SMILES) | inhibition
7 | COc1cc([C@@H]2c3cc4c(cc3[C@@H](O[C@@H]3O[C@@H]5CO[C@@H](c6cccs6)O[C@H]5[C@H](O)[C@H]3O)[C@H]3COC(=O)[C@H]23)OCO4)cc(OC)c1O | -23.3% (inactive) and -2.62% (inactive)
8 | N=c1ccn2c(n1)O[C@H]1[C@H](O)[C@@H](CO)O[C@H]12 | -18% (inactive)
9 | COc1cc(NS(C)(=O)=O)ccc1Nc1c2ccccc2nc2ccccc12 | -1.22% (inactive) and -23% (inactive)

Same assay, conditions: RCMB18 medulloblastoma cells, cisplatin combo, at 5 µM, stronger effect = higher value

Row | Structure (SMILES) | inhibition
10 | COc1cc([C@@H]2c3cc4c(cc3[C@@H](O[C@@H]3O[C@@H]5CO[C@@H](c6cccs6)O[C@H]5[C@H](O)[C@H]3O)[C@H]3COC(=O)[C@H]23)OCO4)cc(OC)c1O | 23% and 40.9%
11 | N=c1ccn2c(n1)O[C@H]1[C@H](O)[C@@H](CO)O[C@H]12 | 61%
12 | COc1cc(NS(C)(=O)=O)ccc1Nc1c2ccccc2nc2ccccc12 | 58.3% and 44.1%

Same assay, conditions: RCMB18 medulloblastoma cells, measured here: BGB IC40 combination, at 0.05 µM, stronger effect = higher value

Row | Structure (SMILES) | inhibition
13 | COc1cc([C@@H]2c3cc4c(cc3[C@@H](O[C@@H]3O[C@@H]5CO[C@@H](c6cccs6)O[C@H]5[C@H](O)[C@H]3O)[C@H]3COC(=O)[C@H]23)OCO4)cc(OC)c1O | -29.1% and -17.5%
14 | N=c1ccn2c(n1)O[C@H]1[C@H](O)[C@@H](CO)O[C@H]12 | -21.5%
15 | COc1cc(NS(C)(=O)=O)ccc1Nc1c2ccccc2nc2ccccc12 | -16.8% and -37.3%

Same assay, conditions: RCMB18 medulloblastoma cells, measured here: combination with cisplatin, at 0.5 µM, stronger effect = higher value

Row | Structure (SMILES) | inhibition
16 | COc1cc([C@@H]2c3cc4c(cc3[C@@H](O[C@@H]3O[C@@H]5CO[C@@H](c6cccs6)O[C@H]5[C@H](O)[C@H]3O)[C@H]3COC(=O)[C@H]23)OCO4)cc(OC)c1O | -8.55% and 20.3%
17 | N=c1ccn2c(n1)O[C@H]1[C@H](O)[C@@H](CO)O[C@H]12 | 11.8%
18 | COc1cc(NS(C)(=O)=O)ccc1Nc1c2ccccc2nc2ccccc12 | 28.6% and 11.4%
